One experiment relates to CAOV3. The experiment is described as follows: Primary qHTS to identify gynecologic anti-cancer compounds using libraries of approved drugs and bioactive compounds (AID 1345084). Further: nearly all actives have a fitted effect of over 55% in size. On activity change, negative = cytotoxicity: on the % scale 0 is the no-effect control and ±100 the full control effect. The note with it: Gynecologic cancer cell panel viability, ATPlite luminescence, 48 h; series mostly up to 57.5 µM. In short, it runs like this:
(§1)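 Five-point cytotoxicity, 48 h drug exposure at 37 C, 5% CO2, on cells seeded 16 h beforehand. ATP content read by ATPlite luminescence.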
(In general: qHTS replaces the single test concentration by a dilution series.)

The subject of the next experiment is CASKI. The description is as above. The note with it: Gynecologic cancer cell panel viability, ATPlite luminescence, 48 h; series mostly up to 57.5 µM. In short, it runs like this:
as §1
For orientation: Cellular ATP, detected with luciferase, serves as a proxy for viable cell number.

Another experiment relates to Es-2. The experiment is described as above. The note with it: Gynecologic cancer cell panel viability, ATPlite luminescence, 48 h; series mostly up to 57.5 µM. The method in brief:
as §1

For a further experiment, the system named is HeLa. Described as above. As to conditions: Gynecologic cancer cell panel viability, ATPlite luminescence, 48 h; series mostly up to 57.5 µM. The method in brief: as §1
In a further experiment the test system is JEG-3. Described as above. The note with it: Gynecologic cancer cell panel viability, ATPlite luminescence, 48 h; series mostly up to 57.5 µM. In short, it runs like this:
as §1

Another experiment deals with PA-1. Described as above. The note with it: Gynecologic cancer cell panel viability, ATPlite luminescence, 48 h; series mostly up to 57.5 µM. The method in brief:
as §1

The test system of the next experiment is SKOV3. The experiment is described as above. As to conditions: Gynecologic cancer cell panel viability, ATPlite luminescence, 48 h; series mostly up to 57.5 µM. In short, it runs like this: as §1
A further experiment relates to Tov-21-G. The description is as above. As to conditions: Gynecologic cancer cell panel viability, ATPlite luminescence, 48 h; series mostly up to 57.5 µM. In short, it runs like this: as §1
Experiment [1] can be described thus: qHTS assay to identify inhibitors of the type 1 interferon - major histocompatibility complex class I in skeletal muscle: Counter screen cell viability and HiBit confirmation (AID 1347412). Further: nearly all actives have a fitted effect of over 60% in size. The note with it: iHSKM muscle cells + IFN-b, HiBiT or CellTiter-Glo, 24 h; HiBiT. The method in brief:
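After 24 h with human IFN-beta (4 ng/ml) and compound titrations (top 46 uM final, 1:3, 12 points), HLA-B HiBit myoblasts were lysed for either Nano-Glo HiBiT luminescence or CellTiter Glo viability on paired plates.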

The next experiment concerns Hek293T. Kind of experiment: Primary qHTS to identify gynecologic anti-cancer compounds using libraries of approved drugs and bioactive compounds (AID 1345084). Further: nearly all actives have a fitted effect of over 55% in size. On activity change, negative = cytotoxicity: on the % scale 0 is the no-effect control and ±100 the full control effect. The note with it: Gynecologic cancer cell panel viability, ATPlite luminescence, 48 h, control line for the selectivity index; series mostly up to 57.5 µM. The method in brief:
as §1

The next experiment relates to OV90. Described as above. The note with it: Gynecologic cancer cell panel viability, ATPlite luminescence, 48 h; series mostly up to 57.5 µM. The method in brief:
as §1

The next experiment concerns Tov112D. The experiment is described as above. The note with it: Gynecologic cancer cell panel viability, ATPlite luminescence, 48 h; series mostly up to 57.5 µM. The method in brief:
as §1

Results on 16 molecules are retold here after PubChem BioAssay (NCATS).

SMILES strings stand for the structures. Results filed as inconclusive are left out. Values without a mark were called inactive. The source made the active and inactive calls. The call rests on the fitted dose curve; in most records, active means well fitted curve in the direction sought with a large enough effect; inconclusive means small, poorly fitted or top-dose-only effect, or another doubt; inactive means no such curve, though single readings can be large; an effect the other way counts as inactive or inconclusive.
Potency means the concentration at half of the fitted maximal effect.

On to `COc1cc(N2CCC(N)CC2)ccc1Nc1ncc(Cl)c(-c2c[nH]c3ccccc23)n1`, for which the Potency was 22.4 µM (active) in the experiment with CAOV3; 28.2 µM (active) in the experiment with CASKI; 3.98 µM (active) with HeLa; 15.8 µM (active) in the experiment with PA-1; 5.01 µM (active) with SKOV3; 8.91 µM (active) in the experiment on Tov-21-G. Moreover, the Potency in experiment [1] was 5.57 µM (active). For the same molecule, the Potency entry in the experiment on Es-2 and with JEG-3 was “inactive” in each case.
Take `O=c1[nH]c([C@@H]2CCCN2)nc2c1oc1ccc(Cl)cc12`: the Potency entry in the experiment on CAOV3, with CASKI, in the experiment on Es-2, in the experiment with Hek293T, in the experiment on JEG-3 and in the experiment with OV90 was “inactive” each time. For the same molecule, the Potency result in the experiment with PA-1, in the experiment on SKOV3, in the experiment with Tov-21-G and in the experiment with Tov112D was “inactive” throughout.
For the molecule `CC(C)S(=O)(=O)NC[C@@H]1CC(c2ccc(N3CCCC3)c(F)c2)=NO1`, the Potency result in the experiment with CAOV3, in the experiment on CASKI, in the experiment on Es-2, in the experiment on HeLa, in the experiment on JEG-3 and in the experiment with PA-1 was “inactive” throughout. The Potency entry in the experiment on Tov-21-G and with Tov112D was “inactive” in each case.
As for `CC12CCC(OC3OC(CO)C(O)C(O)C3OC3OC(CO)C(O)C(O)C3O)CC1CCC1C2CCC2(C)/C(=C3/COC(=O)C3)CCC12O` (centres undefined), the Potency result in the experiment on CAOV3, in the experiment on CASKI, with Es-2, in the experiment with HeLa, in the experiment with Hek293T and in the experiment on JEG-3 was “inactive” each time. Besides, the Potency entry with PA-1 and in the experiment with SKOV3 was “inactive” each time.
As for `Cc1cc(F)c(C(=O)Nc2cccc(-c3nncn3C(C)C)n2)cc1-n1cnc(C2CC2)c1`, the Potency entry in the experiment on CAOV3, with CASKI, in the experiment on Es-2, in the experiment on Hek293T, with JEG-3 and in the experiment on OV90 was “inactive” each time. Also, the Potency result in the experiment with PA-1, with SKOV3, in the experiment on Tov-21-G and in the experiment on Tov112D was “inactive” each time.
For the molecule `CC(C)(O)C(=O)N1CCN(c2ccc(C(F)(F)F)c(C3=C(c4c[nH]c5ccccc45)C(=O)NC3=O)c2)CC1`, the Potency result in the experiment with CAOV3, in the experiment with CASKI, in the experiment on Es-2, in the experiment on Hek293T, with OV90 and in the experiment on PA-1 was “inactive” each time. For the same molecule, the Potency result in the experiment on Tov-21-G and with Tov112D was “inactive” in each case.
Regarding `O=C(NCCCCN1CCN(c2cccc(Cl)c2Cl)CC1)c1cc2ccccc2s1`, the Potency entry with CAOV3, in the experiment on CASKI, in the experiment with Es-2, with HeLa, with Hek293T and in the experiment with OV90 was “inactive” each time. Besides, the Potency result in the experiment on PA-1, in the experiment with SKOV3, with Tov-21-G and in the experiment on Tov112D was “inactive” throughout.
In the case of `OC1C=C2C3CN(Cc4cc5c(cc43)OCO5)C2CC1O` (centres undefined), the Potency result in the experiment on CAOV3, in the experiment on CASKI and with JEG-3 was “inactive” throughout. The figures for the Potency in the experiment on Es-2, in the experiment with Hek293T and with PA-1 were 25.1 µM (active), 8.91 µM (active) and 14.1 µM (active), respectively.
With `CNS(=O)(=O)c1ccccc1Nc1nc(Nc2ccc(N3CCN(C)CC3)cc2OC)ncc1Br`, the Potency in the experiment on CAOV3 was 2.24 µM (active); with CASKI, 7.94 µM (active); in the experiment on Hek293T, 14.1 µM (active); with PA-1, 2 µM (active); in the experiment on Tov112D, 12.6 µM (active).
`N#CSc1cc(SC#N)c(N)nc1N`: the activity change, negative = cytotoxicity with CAOV3 was -3.29% [at 11.6 µM]; with CASKI it was 10.8% [at 11.6 µM]; in the experiment on HeLa, -2.58% [at 11.6 µM]; in the experiment on JEG-3, 10.3% [at 11.6 µM]; in the experiment with OV90, 2.64% [at 11.6 µM]; in the experiment with SKOV3, -0.394% [at 11.6 µM]. For the same molecule, the activity change, negative = cytotoxicity with Tov-21-G is -3.87% [at 11.6 µM].
For the molecule `CC(=O)Nc1cccc(Nc2ncnc(N3CCC(OCc4ccc(OC(F)(F)F)cc4)CC3)n2)c1C`, the Potency result with CAOV3, in the experiment on CASKI, in the experiment on Es-2, in the experiment with HeLa, with JEG-3 and in the experiment on OV90 was “inactive” throughout. Also, the Potency result with PA-1, in the experiment with Tov-21-G and in the experiment on Tov112D was “inactive” in each case.
For `C[C@@H]1O[C@@H](O[C@H]2[C@H](OC(=O)[C@]34CCC(C)(C)C[C@H]3C3=CCC5[C@@]6(C)C[C@H](O)[C@H](O[C@@H]7O[C@H](CO)[C@@H](O)[C@H](O)[C@H]7O)[C@](CO)(C(=O)O)C6CC[C@@]5(C)[C@]3(C)C[C@H]4O)OC[C@H](O)[C@@H]2O)[C@H](O)[C@H](O)[C@H]1O[C@@H]1OC[C@@H](O)[C@H](O[C@@H]2OC[C@](O)(CO)[C@H]2O)[C@H]1O` (some centres undefined), the activity change, negative = cytotoxicity in the experiment with CAOV3 is -2.46% [at 6.55 µM]; in the experiment with CASKI it was -28.8% [at 6.55 µM]; in the experiment on OV90, -28.6% [at 6.55 µM]. The Potency with Es-2 was 2.82 µM (active); in the experiment with Tov112D, 1.41 µM (active).
With `Oc1cccc(-c2c3nc(c(-c4cccc(O)c4)c4ccc([nH]4)c(-c4cccc(O)c4)c4nc(c(-c5cccc(O)c5)c5ccc2[nH]5)CC4)C=C3)c1`, the Potency result with CAOV3, in the experiment with CASKI, in the experiment with JEG-3, in the experiment with SKOV3 and in the experiment with Tov112D was “inactive” in each case.
Turning to `COc1cc([C@H]2O[C@H](c3cc(OC)c4c(c3)OCO4)[C@H](C)[C@H]2C)cc(OC)c1OC`, the Potency entry in the experiment on CAOV3, in the experiment with CASKI, with HeLa, with JEG-3, in the experiment with Tov-21-G and with Tov112D was “inactive” each time. Besides, the Potency with OV90 is 8.91 µM (active).
With `CC(C)(C)c1ccc(NC(=O)N2CCN(c3ncccc3Cl)CC2)cc1`, the Potency result with CAOV3, with CASKI, with Es-2, in the experiment with HeLa, in the experiment on JEG-3 and in the experiment on Tov-21-G was “inactive” in each case. Besides, the Potency entry with Tov112D was “inactive”. The Potency with SKOV3 was 22.4 µM (active).
In the case of `CC1(C)CC[C@]2(C(=O)O)CC[C@]3(C)C(=CCC4[C@@]5(C)C[C@@H](O)[C@H](O)C(CO)(CO)C5CC[C@]43C)C2[C@@H]1O` (some centres undefined), the Potency entry in the experiment with CAOV3, with CASKI and in the experiment with OV90 was “inactive” each time. Further, the Potency in the experiment on Tov112D is 7.94 µM (active).
